This note sets out measurements from ChEMBL document CHEMBL4296182, “CO-ADD screening of NIH NCI Diversity Set V”.

Entries with a potency or affinity are not part of this list.

The assay concerns Cryptococcus neoformans. The note with it: Concentration 20 uM; ASSAY_TEST Inhibition of Fungal Growth; detection method Resazurin; Absorption (OD600-OD570); plate type 384well; NBS; CORNING #3640.
As a reminder, the Inhibition is the relative decrease from the control value, in per cent. As for `O=C(NC1(N2CCOCC2)CC1)c1ccc(Cl)cc1`, the Inhibition is given as -0.42%.
On to `O=C(Nc1cccc2c1N(C(=O)c1ccco1)CCC2)c1ccco1`, for which the Inhibition is reported as -2.48%.
For the compound `CCOC(=O)C1(C#N)C(=O)CS/C1=N/c1ccccc1Cl` (stereo unspecified), the Inhibition was -13.01%.
For `NC(CSC1(c2cccc3ccccc23)c2ccccc2-c2ccccc21)C(=O)O` (stereo unspecified), the Inhibition is given as -2.74%.
As for `CCN(CC)CCNC(=O)C(Cl)=C1C(Cl)=C(Cl)C(Cl)=C1Cl`, the Inhibition is given as -2.01%.
With `CCC1=C(c2ccc(OC)cc2)CCC(C(=O)O)C1C` (stereo unspecified), the Inhibition was -6.31%.
The value for `Cc1ccc(CC#N)c(-c2c(CC#N)ccc(C)c2C)c1C` was -13.71%; that for `CCOC(=O)c1c(C)nc(C)c(C(=O)OCC)c1-c1cccnc1` was -2.16%.
For `N=C(N)NC(=N)Nc1ccc(O)cc1`, the Inhibition is recorded as -11.16%.
For `CC1(C)N=C(N)N=C(NCCCOc2ccc([N+](=O)[O-])cc2)N1.CCS(=O)(=O)O`, the Inhibition is -10.08%.
Turning to `COc1cccc(OCC(O)CN2CCN(c3ccc(Cl)cc3)CC2)c1` (stereo unspecified), the Inhibition is -12.54%.
For `O=CN/C=C\c1cc(O)ccc1O`, the Inhibition is reported as 7.81%.
The value for `CN1CCC(=C2c3ccccc3C(O)c3ccccc32)CC1` (stereo unspecified) was -16.59%; that for `Cc1cc(=O)[nH]/c(=N/N=C2/CCCCC2C)[nH]1` (stereo unspecified) was -9.25%.
Consider `COc1cc(C(=O)OC(C)CN2CCOCC2)cc(OC)c1OC` (stereo unspecified), for which the Inhibition was -0.56%.
The value for `Nc1nc2cc([N+](=O)[O-])ccc2[nH]1` was -13.6%; that for `COc1cc2c(=O)n3c4c(cccc4c2cc1OC)CC3` was -14.32%.
Consider `Nc1nc(N)nc(-c2ccccc2-c2nc(N)nc(N)n2)n1`, for which the Inhibition is -8.57%.
As to `O=C1c2cccc(Sc3ccccc3)c2C(=O)c2c(Sc3ccccc3)cccc21`, the Inhibition is given as -7.69%.
Turning to `O=S(=O)(O)c1ccc2c(c1)C(C(Cl)(Cl)Cl)OC(C(Cl)(Cl)Cl)O2` (stereo unspecified), the Inhibition is recorded as -7.32%.
On to `CC1=C(C(N)=O)S(=O)(=O)c2ccccc21`, for which the Inhibition is reported as -16.62%.
